aSyn 5UTR act: Activators via SNCA 5'UTR binding, MLPCN | alpha-synuclein 5'UTR reporter, activators screen | activity score, % (tested at 7.5 µM), hits read low | hit rate 7.1% among 300,000 | AID 1814, 2009; in the data active = activity score below about -60%
The depositor's hits bear a star. The list is a sample of the results.

SMILES	aSyn 5UTR act
O=C(Nc1ccc(CN2CCCCC2)cc1)c1cccc(Br)c1	-72*
CCOc1ccc(C(=O)Nc2ccc(N3CCN(C)CC3)cc2)cc1Br	-75*
CCOc1ccc(CCNC(=O)COC(=O)c2cccc(N(C)C)c2)cc1OCC	-90*
CC1CC(C)(C)NC(=S)N1CCCC(=O)Nc1ccc2c(c1)OCCO2 (stereo not given)	-91*
CCCc1nnc(NC(=O)c2c(O)c3c([nH]c2=O)CCCC3)s1	-75*
O=C(NNC(=S)Nc1ccccc1)Nc1ccccc1	-92*
CNC(=O)c1ccc(-c2cc(C(F)(F)F)nn2C)s1	-142*
Cc1c(Cl)cccc1NC(=S)N=Nc1c(O)n(CN2CCOCC2)c2ccccc12	64
C/C(=N\Nc1nncc2ccccc12)c1ccc(C(C)(C)C)cc1	-84*
CCOc1ccc(Nc2cc(C)c3ccccc3n2)cc1	-85*
O=C(/C=C/c1ccco1)NC(=S)Nc1ccc(N2CCCC2)cc1	-70*
COc1ccc(C2=NOC(C(=O)NCc3ccc(F)cc3)C2)cc1OC (stereo not given)	82
CCOc1ccc2nc(-c3cc(NC(C)=O)ccc3O)sc2c1	-161*
COC(=O)c1cccc(Nc2ncnc3ccc(C)cc23)c1	-88*
COc1cccc(C2C(C#N)=C(N)OC(C(C)(C)C)=C2C#N)c1 (stereo not given)	-115*
COc1cc2c(cc1OC)-c1cc(Nc3ccc(N(C)C)cc3)nc(=O)n1CC2	52
COc1ccc2[nH]c(=O)c(-c3noc(-c4ccccc4)n3)cc2c1	-121*
CCC1CCCCN1S(=O)(=O)c1ccc(C(=O)Nc2nnc(-c3ccccc3Cl)o2)cc1 (stereo not given)	56
c1ccc(-c2noc(-c3cccc4ccccc34)n2)cc1	-179*
N#Cc1nc(-c2ccccc2F)oc1NCCc1ccccn1	-81*
Cn1ncc(Br)c1C(=O)Nc1ccc(Br)cn1	-89*
CCCN1CCC(=O)N(CCSc2ccccc2)CC1	-115*
O=C(Nc1cccc(O)c1)c1cnn2cccnc12	-110*
CN(C)c1ccc(-c2noc(-c3ccccc3O)n2)cc1	71
CSc1nc(N(C)NC(=O)c2ccc(F)cc2)c2ccccc2n1	77
SMILES	aSyn 5UTR act
CC#CC(=O)N1CCCC(Cc2cccc(OC)c2)(C(=O)OCC)C1 (stereo not given)	-106*
S=C(Nc1ccccc1Cl)N1CCC(c2ccccc2)C1 (stereo not given)	-120*
O=C(Nc1nccs1)c1cc2c(s1)CCCCC2	72
Cc1cccc(NC(=O)Nc2ccc(Br)cc2)n1	-127*
COc1cc(/C=N/NC(=O)c2ccncc2)ccc1OCC(=O)Nc1cccc([N+](=O)[O-])c1	-111*
COc1ccc2nc(-c3ccc(Cl)cc3)cc(C(=O)O)c2c1	-72*
COc1cc(/C=N/N2CCN(C3c4ccccc4-c4ccccc43)CC2)ccc1O	-63*
CC(C)N(C(C)C)S(=O)(=O)c1ccc(N2CCc3ccccc3C2)nc1	-150*
S=C(NCc1ccco1)Nc1ccc(Br)cc1Cl	-141*
COc1ccc(-c2csc(-c3cccnc3)n2)cc1C	-243*
CC(C)C(=O)Nc1ccc(-c2csc(-c3ccccc3)n2)cc1	-205*
CCc1nnc(NC(=O)c2nc(S(=O)(=O)Cc3cccc(C)c3)ncc2Cl)s1	-114*
O=C(CSc1nncs1)Nc1ccc2c(c1)OCCO2	-102*
Cc1ccccc1-c1nnc(SCc2ccccc2F)o1	-149*
Cc1ccsc1C(=O)N/N=C/c1ccc2c(c1)OCO2	-99*
Cc1cccc(-n2ncc3c(NCCCn4ccnc4)ncnc32)c1	-129*
O=C(NNc1c2ccccc2nc2ccccc12)c1ccc(Cl)cc1	-80*
O=C(N/N=C/C=C/c1ccccc1)c1cccs1	-156*
COc1cccc(OCc2cc(/C=N/NC(=O)c3ccn[nH]3)ccc2OC)c1	-71*
COc1ccc(C(=O)/C(=C/c2cccs2)c2nc3ccccc3o2)cc1	-136*
O=C(/C=C/c1ccc(O)c(O)c1)NC(=O)c1ccccc1O	-145*
Oc1ccccc1CNc1ccc2c(c1)OCCO2	-72*
Cc1nc(SCC(=O)Nc2ccc3c(c2)OCO3)c(C#N)c2c1CCCC2	-140*
N#Cc1c(NC(=O)c2ccco2)sc2c1CCC2	-133*
O=C(NCC1CC1)Nc1ccc(Cl)cc1	-79*
SMILES	aSyn 5UTR act
Cc1ccc(/C=C/C(=O)Nc2nccs2)o1	-157*
O=c1oc2ccccc2c(Nc2ccc3ccccc3c2)c1[N+](=O)[O-]	-94*
COc1cc([N+](=O)[O-])ccc1NC(=O)Nc1ccc2c(c1)OCCO2	-72*
COc1ccccc1/C=C1\SC(N2CCC(C)CC2)=NC1=O	-94*
Cc1cc(C)nc(Nc2n[nH]c(-c3ccc(C(C)(C)C)cc3)n2)n1	-129*
Cc1ccc2nc(NC(=O)c3cccc(-c4cc5ccccc5oc4=O)c3)sc2c1	-88*
CC(C)Sc1nnc(-c2c[nH]c3ccccc23)n1C	-111*
CCOC(=O)c1csc(NC(=O)c2ccc3c(c2)OCCO3)n1	-79*
S=C(N/N=C/c1ccc(Cl)cc1)N1CCOCC1	-69*
COc1ccccc1Oc1ccc(N/C=C/C(=O)c2ccc(C)o2)cc1	-89*
O=C(Nc1nc2c(Cl)cccc2s1)c1ccc([N+](=O)[O-])o1	-80*
Cc1cc(N2CCN(C)CC2)nc2ccc(NC(=S)NCCC(C)C)cc12	-86*
CCCN1CCC(=O)N([C@H](CSc2ccc(Br)cc2)c2ccccc2)CC1	-120*
CCc1ccc(C2=NN(S(C)(=O)=O)C(c3cccs3)C2)cc1 (stereo not given)	-92*
CCc1nc(SCc2ccc(Cl)cc2)n[nH]1	-49*
CCC(=O)NC(c1ccccc1)c1nc2ccccc2[nH]1 (stereo not given)	-79*
COc1cc(OC)cc(-c2nc3cc(C)ccc3o2)c1	-216*
COc1ccccc1NC(CC(=O)c1ccccc1)C(=O)OCC(=O)c1ccc(F)cc1 (stereo not given)	-235*
Cc1ccc2nc(SCC(=O)N3CCOCC3)[nH]c2c1	-89*
O=C1NC(c2ccc(Br)cc2)=N/C1=C/c1ccco1	-149*
COc1ccc2nc(NC(=O)CSc3nnnn3C)sc2c1	-122*
Cc1ccn2cc(CSc3ccccc3)nc2c1	-88*
Nc1nonc1-n1nnc(C(=O)N/N=C/c2ccc(OCc3ccccc3F)cc2)c1CNc1ccccc1	-75*
Cc1ccc(/C=N/NC(=O)c2cc(-c3cccnc3)nc3ccccc23)cc1	81
CCc1c(C)nc2cc(-c3ccc(Cl)cc3)[nH]n2c1=O	-98*
SMILES	aSyn 5UTR act
Cc1nc(NC(=O)c2ccc(F)cc2)nc2cc3c(cc12)OCO3	-120*
COc1ccc(C(=O)Nc2ccc(OC)c(OC)c2)cc1	-98*
CCCCOc1ccccc1NC(=O)Cn1c(-c2nonc2N)nc2ccccc21	124
O=C(Nc1cc([N+](=O)[O-])ccc1F)c1cccs1	-70*
CCOC(=O)C1(Cc2cccc(OC)c2)CCCN(C(=O)c2cc(CC(C)C)[nH]n2)C1 (stereo not given)	-118*
NC(=O)c1oc2ccccc2c1NC(=O)c1ccc([N+](=O)[O-])o1	100
COc1ccccc1C1C=C(c2ccccc2)Nc2nnnn21 (stereo not given)	-84*
O=C(Nc1nc(-c2nc3ccccc3s2)cs1)C1COc2ccccc2O1 (stereo not given)	-136*
Cc1csc2ncc(C(=O)Nc3ccccc3F)c(=O)n12	-205*
CCN1CCN(Cc2ccc(NC(=O)c3ccc(C)c(NC(=O)C(=O)c4c[nH]c5ccccc45)c3)cc2C(F)(F)F)CC1	112
CCc1nc(SCc2ccc(OCC(C)C)cc2)n[nH]1	-102*
O=C(Nc1ccc(F)cc1)c1cc2ccccc2o1	-153*
